D3 ag = qHTS of D3 Dopamine Receptor Agonist: qHTS; D(3) dopamine receptor (Homo sapiens), P35462; D3R DiscoveRx beta-arrestin cells, luminescence, 90 min; max activation, %; 410,000 tested, 0.58% active; in the data active means max activation above about 30%
Target sequence (P35462 whole entry, looked up): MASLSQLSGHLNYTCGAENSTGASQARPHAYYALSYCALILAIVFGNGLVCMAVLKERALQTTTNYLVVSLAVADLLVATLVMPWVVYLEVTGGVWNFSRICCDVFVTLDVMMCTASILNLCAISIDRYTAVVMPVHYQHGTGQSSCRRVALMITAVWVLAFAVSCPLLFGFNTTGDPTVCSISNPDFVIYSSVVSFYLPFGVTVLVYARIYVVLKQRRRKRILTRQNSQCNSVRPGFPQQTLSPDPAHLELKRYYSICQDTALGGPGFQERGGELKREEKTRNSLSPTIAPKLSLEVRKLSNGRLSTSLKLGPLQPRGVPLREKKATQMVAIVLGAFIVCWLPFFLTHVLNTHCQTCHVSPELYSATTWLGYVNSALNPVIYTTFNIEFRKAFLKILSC
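Agonist mode: compounds and dopamine controls were applied to plated cells for 90 min at 37 degrees C after an overnight attachment at 1500 cells/well. Luminescent read-out followed 30 - 60 minutes at room temperature with DiscoveRx detection reagent.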
TDP1 cell noCPT = qHTS for Inhibitors of human tyrosyl-DNA phosphodiesterase 1 (TDP1): qHTS in cells in absence of CPT; DT40 Tdp1-/- hTDP1 cells, no CPT, ATP luminescence, 48 h; Potency, µM (top dose mostly 46.2 µM), most hits filed as inhibitors; 420,000 tested, 15% active; further: nearly all actives have a fitted effect of over 55% in size
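Compound effects on proliferation are scored in DT40 Tdp1-/-;hTDP1 cells in the absence of CPT. ATP levels (CellTiter-Glo luminescence) are recorded after a ≥48 hr, 37 °C incubation.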
IL1B secr inh = qHTS for Inhibitors of Inflammasome Signaling: IL-1-beta AlphaLISA Primary Screen | THP-1 LPS/ATP IL-1B secretion, AlphaLISA, 16 h; hits give low values | activity change, % at 57.5 µM | 360,000 tested, 4.7% active; in the data active means activity change below about -50%; inconclusive means mostly about -30% to -49%
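Secreted IL-1B measured by AlphaLISA bead assay after 16 h compound exposure of THP-1 cells; compounds (final up to 57.5 uM) added 1 h before LPS (250 ng/mL) and ATP (1.25 mM) stimulation; lower signal means less secretion.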
ClpP mod = qHTS Assay for Activators of ClpP; ATP-dependent Clp protease proteolytic subunit (Bacillus subtilis (strain 168)), P80244; purified B. subtilis ClpP, FRET peptide cleavage, 20 min; Potency, µM (series often up to 57.5 µM); 340,000 tested, 1.9% active; AID 651965, 2013; active means well fitted falling curve with a large enough effect; inconclusive means small, poorly fitted or top-dose-only effect; inactive means no such curve, though single readings can be large or run the other way; further: the source files actives as falling curves though it sought activators and does not explain the sign; nearly all actives have a fitted effect of over 65% in size
Target sequence (P80244 whole entry, looked up): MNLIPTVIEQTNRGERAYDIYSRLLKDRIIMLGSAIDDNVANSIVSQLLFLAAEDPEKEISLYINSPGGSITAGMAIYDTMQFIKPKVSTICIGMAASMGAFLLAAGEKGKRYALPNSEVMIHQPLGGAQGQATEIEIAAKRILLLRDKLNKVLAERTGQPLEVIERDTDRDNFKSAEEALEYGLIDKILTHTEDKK
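ClpP 10 microg/mL final, pH 8 Tris/KCl buffer with BSA, glycerol, Tween-20; compound pinned in; FRET-FV substrate; RT 20 min; Ex320/Em430; ΔFRET vs ADEP 5.8 microM, DMSO, no enzyme.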
TDP1 cell CPT = qHTS for Inhibitors of human tyrosyl-DNA phosphodiesterase 1 (TDP1): qHTS in cells in presence of CPT; Potency, µM (titrated, usually from 46.2 µM), hits mostly inhibitors; 420,000 tested, 12% active; chicken DT40 Tdp1-/-;hTDP1 cells + 20 nM CPT, ATP luminescence, 48 h; further: nearly all actives have a fitted effect of over 55% in size
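Chicken DT40 Tdp1-/- cells complemented with human TDP1, 400 cells/well, exposed to compounds plus 20 nM camptothecin for at least 48 h at 37 C; viability read as ATP content by CellTiter-Glo luminescence.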
DRD3 antagonist = qHTS of D3 Dopamine Receptor Antagonist: qHTS; D(3) dopamine receptor (Homo sapiens), P35462; D3R cells, DiscoveRx beta-arrestin luminescence, antagonist mode; hits give low values; max response, negative = inhibition, %; 360,000 tested, 2.5% active; in the data active means max response below about -50%; inconclusive means no clear call, values can overlap the other calls
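Cells plated overnight at 1500 cells/well, then exposed to library compounds with dopamine controls for 90 minutes at 37 degrees C. DiscoveRx reagent added for 30–60 minutes at room temperature; luminescence read, quantitative HTS format.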
Hits are given with their value. Sampled rows, rich in hits. Any-hit rate of the full collection: about 21%. Unless noted, the call rests on the fitted dose curve; in most records, active means well fitted inhibition curve with a large enough effect; inconclusive means small, poorly fitted or top-dose-only effect; inactive means flat fitted curve, though single readings scatter.

CN(C)c1ccc(-c2csc(C(O)(c3ccccc3)C(F)(F)F)n2)cc1 (centres undefined) was read as D3 ag inactive, TDP1 cell noCPT 7.31µM, IL1B secr inh inactive, ClpP mod inconclusive, TDP1 cell CPT 10.3µM and DRD3 antagonist -94.2.
Screening CCOC(=O)c1c(C)c(C(=O)NCCc2ccc(OC)cc2)c(C)n1CC returned D3 ag inactive, TDP1 cell noCPT inconclusive, ClpP mod inactive and TDP1 cell CPT inactive.
COC(=O)C1=C(C)N(Cc2ccccc2)C(=NCc2cccc(Cl)c2)N[C@H]1c1ccccc1 was read as D3 ag inactive, TDP1 cell noCPT 21µM, IL1B secr inh inconclusive, ClpP mod inactive, TDP1 cell CPT 12µM and DRD3 antagonist inactive.
O=C(N/N=C\c1cc2c(cc1Cl)OCO2)c1cccs1 was read as D3 ag inactive, TDP1 cell noCPT inconclusive, IL1B secr inh inactive, ClpP mod inactive, TDP1 cell CPT inconclusive and DRD3 antagonist inactive.
`O=C(NCc1cccs1)C1CCN(C(=O)N2CCOc3ccc(Cl)cc32)CC1` gave D3 ag inactive, TDP1 cell noCPT inconclusive, ClpP mod inactive and TDP1 cell CPT inconclusive.
`CC1(C(=O)O)CCCN1C(=O)c1ccccc1OC(F)(F)F` (centres undefined) gave D3 ag inactive, TDP1 cell noCPT inactive, IL1B secr inh inactive, ClpP mod inactive, TDP1 cell CPT inactive and DRD3 antagonist inactive.
For Cc1ccc(S(=O)(=O)C(CNC(=O)C(=O)NCCc2ccc(Cl)cc2)c2cccs2)cc1 (centres undefined) the results were D3 ag inactive, TDP1 cell noCPT inconclusive, ClpP mod inactive and TDP1 cell CPT inconclusive.
Screening Cc1ccccc1NC(=O)COc1coc(CN2CCCc3ccccc32)cc1=O returned D3 ag inactive, TDP1 cell noCPT 15µM, IL1B secr inh inactive, ClpP mod inactive, TDP1 cell CPT 21µM and DRD3 antagonist inactive.
Screening Cc1ccc2c(c1)-c1c(ssc1=S)C(C)(C)N2C(=O)CSC1=NCCS1 returned D3 ag inactive, TDP1 cell noCPT inconclusive, IL1B secr inh -66, ClpP mod inactive, TDP1 cell CPT inconclusive and DRD3 antagonist inactive.
For CCCCNC(=O)C1C(c2ccc(OC)cc2)=Nc2ccccc2N1C(=O)c1ccncc1 (centres undefined) the results were D3 ag inactive, TDP1 cell noCPT 20.6µM, IL1B secr inh inactive, ClpP mod inactive, TDP1 cell CPT 23.1µM and DRD3 antagonist inactive.
Screening O=C(Nc1ccc(Cl)cc1Cl)c1ccc2c(=O)n3c(nc2c1)CCC3 returned D3 ag inactive, TDP1 cell noCPT 16µM, IL1B secr inh inactive, ClpP mod inactive, TDP1 cell CPT inconclusive and DRD3 antagonist inactive.
Cn1cccc1C(=O)N1CCC2(CC1)CN(Cc1ccc(C#N)cc1)C2 was read as TDP1 cell noCPT inactive and TDP1 cell CPT inactive.
c1coc(-c2nnc(-c3ccco3)nn2)c1 was read as D3 ag inactive, TDP1 cell noCPT 12µM, IL1B secr inh -76, TDP1 cell CPT 5.8µM and DRD3 antagonist inactive.
Screening Cc1ccc(S(=O)(=O)N2CC(O)C[C@H]2C(=O)OCC(=O)Nc2ccc(N3CCCCC3)cc2)cc1C (some centres undefined) returned D3 ag inactive, TDP1 cell noCPT 18µM, IL1B secr inh inactive, ClpP mod inconclusive, TDP1 cell CPT inconclusive and DRD3 antagonist inactive.
For Cc1ccc(CN(C(=O)COc2cc(C)c(Cl)c(C)c2)c2ccccn2)o1 the results were D3 ag inactive, TDP1 cell noCPT 18µM, ClpP mod inactive and TDP1 cell CPT inconclusive.
O=S(=O)(NCc1ccccn1)c1ccccn1 was read as D3 ag inactive, TDP1 cell noCPT inactive, IL1B secr inh inactive, ClpP mod inactive, TDP1 cell CPT inactive and DRD3 antagonist inactive.
Screening COc1ncnc2c1ncn2CCCNCC(c1ccccc1)c1ccccc1 returned D3 ag inactive, TDP1 cell noCPT 18µM, IL1B secr inh inactive, ClpP mod inactive, TDP1 cell CPT 23µM and DRD3 antagonist inactive.
Screening Cc1cc(C)n(-c2ccc(C(=O)NCC(=O)Nc3cc(Cl)ccc3Cl)cc2)n1 returned D3 ag inactive, TDP1 cell noCPT inconclusive, IL1B secr inh inactive, ClpP mod inactive, TDP1 cell CPT inactive and DRD3 antagonist inactive.
Screening O=C(CCN1CCN(Cc2ccccc2)CC1)Nc1cccc(Cl)c1 returned D3 ag inactive, TDP1 cell noCPT inconclusive, IL1B secr inh inactive, ClpP mod inactive, TDP1 cell CPT inconclusive and DRD3 antagonist -59.
`COc1ccc(N2CCN(C(=O)c3cc4ccccc4o3)CC2)cc1` gave D3 ag inactive, TDP1 cell noCPT inactive, IL1B secr inh inactive, TDP1 cell CPT inactive and DRD3 antagonist inactive.
`CCc1ccc(-n2c(=O)c3c(C)c(C(=O)N(C)C)sc3n(Cc3ccccc3F)c2=O)cc1` gave D3 ag inactive, TDP1 cell noCPT inactive, ClpP mod inactive and TDP1 cell CPT inactive.
`Cc1onc(-c2ccccc2Cl)c1C(=O)Nc1ccccc1C(N)=O` gave D3 ag inactive, TDP1 cell noCPT inconclusive, IL1B secr inh inactive, ClpP mod inactive, TDP1 cell CPT inconclusive and DRD3 antagonist inactive.
Screening CCc1nc2nc(C)c(NS(=O)(=O)c3ccc(Cl)cc3)c(=O)n2[nH]1 returned D3 ag inactive, TDP1 cell noCPT inactive, IL1B secr inh inactive, TDP1 cell CPT inactive and DRD3 antagonist inactive.
Screening CCC(=O)Nc1ccc(C(=O)CSc2nnc(-c3ccccc3F)n2C2CC2)cc1 returned D3 ag inactive, TDP1 cell noCPT inconclusive, IL1B secr inh inactive, ClpP mod inactive, TDP1 cell CPT inconclusive and DRD3 antagonist inactive.
`O[C@@H]1COC(Nc2ccc(N=Nc3ccccc3)cc2)C[C@@H]1O` (some centres undefined) gave D3 ag inactive, TDP1 cell noCPT inactive, IL1B secr inh inconclusive, ClpP mod inactive, TDP1 cell CPT inactive and DRD3 antagonist inactive.
`CCc1ccc(-c2nn(CC(=O)NC3CCCCC3)c3c2cnc2ccc(F)cc23)cc1` gave D3 ag inactive, TDP1 cell noCPT inactive, ClpP mod inactive and TDP1 cell CPT inactive.
`CC1CC(Nc2ccccc2)c2ccccc2N1C(=O)c1ccncc1` (centres undefined) gave D3 ag inactive, TDP1 cell noCPT 8.2µM, IL1B secr inh inactive, ClpP mod inactive, TDP1 cell CPT 9.2µM and DRD3 antagonist inactive.
